This is a sample that favours compounds with a hit; in the whole collection about 2.4% have one here.
STAT1 inh: STAT1 signaling inhibitors, primary screen, cell-based, HTS, luciferase reporter; NIH 3T3 STAT1-luciferase reporter, IFN-gamma, luminescence; inhibition, % at 5.5 µM; 200,000 compounds, 0.35% hits;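 active = inhibition above a set limit, the mean inhibition across all tested compounds plus 3 SD, cut at about 34% in these data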;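 note: 0% = IFN-gamma with DMSO and 100% = IFN-gamma with 300 µM nifuroxazide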
HSF1 inhib: HSF1 inhibitors in luciferase reporter cells, primary screen, cell-based, NIH3T3, luminescence. 300,000 compounds, 0.77% hits. NIH3T3-HGL HSE-luciferase, MG132-induced, luminescence 8 h; active compounds read low. activity change, negative = inhibition, % at 7.5 µM (by protocol);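 active = more than half of replicate wells show activity change below -50%, luminescence cut by over half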;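 note: luciferase reports HSF-1 transcriptional activity via heat shock element; 0% = median of DMSO wells and -100% = zero luminescence signal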
C8 TRAIL sens: viability loss with TRAIL in NB7+C8 cells, primary screen, TRAIL sensitizer project, cell-based, ATPlite luminescence; inhibition (viability loss, TRAIL sensitization), % at 10 µM; 360,000 compounds, 1% hits;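 active = compounds causing at least 50% loss of cell viability in the single-dose screen, relative to plate controls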
PPC-1+TRAIL kill: compounds killing PPC-1 cancer cells with TRAIL present, primary screen, TRAIL potentiator project, ATPLite luminescence, uHTS; PPC-1 cells + TRAIL, ATPLite viability luminescence; cell killing (% activity), % at 4 µM or 5 µM; 220,000 compounds, 0.41% hits; AID 1443, 2008;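 active = cell killing above 50% in the first pass at 4 µM, then a duplicate retest at 5 µM averaging 50% or more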;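 note: plate controls were cells with TRAIL plus DMSO for no effect and medium-only wells lacking cells for full effect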
HSP90 inh: HSP90 inhibitors, primary screen, cell lysate, luminescence | Rabbit reticulocyte lysate, luciferase refolding luminescence, 3 h | 290,000 compounds, 0.91% hits | inhibition, % at 5.6 µM | AID 1789, 2009;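 active = inhibition above the screen-wide mean plus 3 SD, computed separately per campaign, cut at about 16% in these data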;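 note: 0% = DMSO wells and 100% = 60 µM geldanamycin wells; inhibitors lower the luminescence because luciferase stays unfolded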
STAT3 inh: IL-6 driven STAT3 reporter inhibitors, primary screen, U3A cells, luciferase, luminescence, MLSCN library. IL-6 STAT3-luciferase reporter; host cell line lacks STAT1. inhibition, % at 5.5 µM. 190,000 compounds, 0.89% hits;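 active = inhibition above the mean inhibition across all screened compounds plus 3 SD, cut at about 44% in these data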;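 note: 0% = DMSO only wells and 100% = 100 µM nifuroxazide control wells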
The depositor's hits bear a star; / = not tested or not shown.

SMILES	STAT1 inh	HSF1 inhib	C8 TRAIL sens	PPC-1+TRAIL kill	HSP90 inh	STAT3 inh
CCN(CC)CC(=O)n1c2c(c3ccccc31)CCCC2	-9	-2	-7	19	-4	-2
COc1ccc(-c2cc(C(=O)c3c(N)n(C)c(=O)n(C)c3=O)c3ccccc3n2)cc1	/	26	81*	77*	5	/
CC(=O)NC(c1ccc(C(C)C)cc1)c1ccc2cccnc2c1O (centres undefined)	/	-52*	24	/	8	/
O=C(NC1CCCCC1)C1CCN(c2nccs2)CC1	2	-58*	0	-3	-3	7
COc1ccc(-c2ccc(CN3C(C)C(=O)N(Cc4cn(CCC5OCCO5)nn4)CCS3(=O)=O)cc2)cc1 (centres undefined)	/	/	11	/	/	/
Nc1ccc(-c2cnc3ccccc3n2)cc1	/	1	-6	/	/	/
CC[n+]1c(/C=C2/C=C(C)CC(C)(C)C2)sc2ccc(OC)cc21	26	39	3	10	-3	58*
O=C(CSc1ncc(-c2ccccc2)n1-c1ccccc1)NCc1ccco1	1	5	-6	10	-1	-1
O=c1[nH]c2ccc(Cl)cc2c(O)c1-c1ccccc1	45*	-10	-1	0	2	83*
COc1ccc(-c2cc(C(=O)N/N=C/c3cccnc3)c3ccccc3n2)cc1	/	/	54*	/	-3	/
COC(=O)C(C)N1C(=O)S/C(=C/c2cc(C)n(-c3ccccn3)c2C)C1=O (centres undefined)	-45	-26	58*	22	11	-8
CC1(C(=O)Nc2ccc3c(c2)OCCO3)CN(S(C)(=O)=O)CC(=O)N1CCCN1CCOCC1 (centres undefined)	/	/	-13	/	/	/
Nc1ccc(Nc2ccncc2)cc1	/	/	-17	/	/	/
O=C(C(=O)N1CCN(C(=O)c2ccco2)CC1)c1ccccc1	/	/	6	/	/	/
Cc1oc2cc3c(C(=O)N4CCN(c5ccccc5)CC4)c(C)oc3cc2c1C(=O)N1CCN(c2ccccc2)CC1	4	/	/	/	-2	0
COCCCn1c(C(=O)Nc2ccc3c(c2)OCO3)cc2c(=O)n3cccc(C)c3nc21	/	/	54*	/	/	/
CC(C)CC(/C(O)=C(\C#N)c1nc2ccccc2[nH]1)N1C(=O)c2ccccc2C1=O (centres undefined)	5	34	65*	0	10	22
COC(=O)CCn1nnc(-c2ccc(C(C)C)cc2)n1	48*	-7	8	19	-1	84*
COc1ccc(C2=NC(c3ccccc3)CO2)cc1 (centres undefined)	-47	11	/	23	16*	28
NC(C(=O)O)C1CC(Cl)=NO1 (centres undefined)	-11	-23	/	8	0	-2
CC1=C(C(=O)N2CCOCC2)CC(CC(=O)NCC2CCCCC2)C(=O)N1CCC1=CCCCC1 (centres undefined)	/	/	-17	/	/	/
CCOc1cc(C(=O)OCC(=O)c2cc(C)n(CC3CCCO3)c2C)ccc1OCC(=O)N1CCOCC1 (centres undefined)	16	16	2	2	2	0
COc1ccccc1N1CCN(Cc2ccc(O)c3ncccc23)CC1	9	-5	65*	31	4	10
Cc1occc1C(=O)Nc1cccc(C(=O)O)c1	2	-3	4	2	13	-4
N=c1n(CCN2CCOCC2)c2ccccc2n1CC(=O)c1ccc(Cl)c(Cl)c1	-2	5	11	0	0	-28
SMILES	STAT1 inh	HSF1 inhib	C8 TRAIL sens	PPC-1+TRAIL kill	HSP90 inh	STAT3 inh
CCc1nc2ccc(C(=O)N3CCN(C(C)=O)CC3)cn2c1N(C=O)Cc1ccc(OC)cc1	/	/	0	/	/	/
Cc1ccccc1-n1nnnc1SCC(N)=O	-1	-8	3	7	2	5
N/C(=N\OC(=O)c1ccccc1)c1cccnc1	-27	16	2	5	3	12
COc1cc(OC)cc(-c2nc3ccccc3s2)c1	-26	43	13	10	-1	-124
O=C(O)c1cccc(NC(=S)NC(NC(=O)c2ccco2)C(Cl)(Cl)Cl)c1 (centres undefined)	/	-61*	26	-5	2	/
CCN(CC)C(=O)COc1coc(CN2CCN(c3ccc(F)cc3)CC2)cc1=O	/	-62*	-5	/	-6	/
c1ccc2c(-c3cccc4nccn34)cncc2c1	/	/	-2	/	/	/
CN(c1ccccc1)S(=O)(=O)c1nnc(NC(=O)COc2ccccc2F)s1	/	-72*	-4	/	-3	/
COC(=O)[C@]12CCCCC=C1N(Cc1cccc3ccccc13)C(=O)[C@H](CC(=O)NCc1ccc(OC)c(OC)c1)C2	/	/	63*	/	/	/
Nc1nc(Sc2ccc([N+](=O)[O-])c3nonc23)c2[nH]cnc2n1	/	/	75*	/	/	/
c1ccc(COc2cccc(CN3CCN(c4ccccn4)CC3)c2)cc1	5	-55*	-7	-14	-1	3
CCOC(=O)Cc1csc(NC(=O)NC2(C(F)(F)F)Oc3cc(Cl)c(Cl)cc3O2)n1	4	-57*	17	21	5	2
CCCCNC(=O)C(NC(=O)c1cccc(C(F)(F)F)c1)C(=O)c1ccccc1 (centres undefined)	/	/	0	/	/	/
CCOc1ccc(CC(=O)N2CCC3(CC2)NCCc2[nH]cnc23)cc1	/	-62*	-2	/	1	/
CCOC(=O)c1c(-c2ccccc2)n(C)c2ccc(O)cc12	0	-57*	10	14	3	10
CN(C)S(=O)(=O)c1ccc(C(=O)OCCCN=C2NS(=O)(=O)c3ccccc32)cc1	7	-67*	3	-5	0	7
CCOc1ccc(C(=O)C(CCC(CN(C)C)C(=O)c2ccc(OCC)cc2)CN(C)C)cc1 (centres undefined)	30	-30	-3	32	0	18
COc1cccc(Nc2nc(-c3sc(C)nc3C)cs2)c1	/	23	6	/	-2	/
CCC(=O)c1ccc(/C=C/c2nc3ccccc3n2C)o1	-15	20	51*	8	9	40
CCN1CCN(c2cc(C)c3cc(NC(=O)c4cccnc4Cl)ccc3n2)CC1	-1	-4	-2	11	1	10
COc1ccc(S(=O)(=O)N2CCC(C(=O)NCCC3=CCCCC3)CC2)cc1C	-1	1	54*	27	-1	7
COc1ccc(C(=O)NNC(=S)NC(=O)c2cccs2)cc1	/	-74*	-3	/	-3	/
CC1(C(=O)Nc2ccc3nc[nH]c3c2)CCN1C(=O)c1ccccc1CCc1ccccc1 (centres undefined)	/	/	2	/	/	/
COc1ccccc1CN1CC(C(=O)NCC2(O)CCCCC2)CCC1=O (centres undefined)	/	/	-6	/	/	/
O=C(CCl)Nc1cccc(-c2cnc3ccccc3n2)c1	26	-16	94*	13	2	38
Cn1ccc(C(=O)N/N=C/c2cccnc2)n1	/	17	-17	/	-3	/
O=C(CCl)Nc1ccc(Oc2cnc3ccccc3n2)cc1	-9	-2	93*	-19	3	9
COc1cc2c(cc1OC)C(CNC(=O)C=Cc1cc(OC)c(OC)c(OC)c1)C2 (centres undefined)	/	/	-3	/	/	/

Bioassay records deposited in PubChem by several laboratories.
